A selection: hits, their analogues and other compounds. The true share with any hit is near 3.6%.
IMPase Li cell – cell-permeable IMPase inhibitors with lithium potentiation. Potency, µM (titrated, usually from 59.4 µM), without a hit: at the highest dose activity, negative = IMPase inhibition, hits mostly inhibitors. actives 0.35% (n = 210,000). CHO-M1 cells, IP1 TR-FRET (IP-One), carbachol + lithium;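 also: IP1 builds up when IMPase is blocked and the TR-FRET signal falls; plate controls were basal vehicle for no effect and high inhibitor control for full effect; nearly all actives have a fitted effect of over 50% in size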
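Steps: plate 2000 CHO-M1 cells per well and culture 16–30 h; add compound and lithium; incubate 30 min, 37C; add d2-IP1 tracer and Eu cryptate anti-IP1 antibody in lysis buffer; read after 10 min at room temperature.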
JMJD2E inh – inhibitors of human JMJD2E histone demethylase; B2RXH2; actives 1.6% (n = 230,000); JMJD2E catalytic domain, FDH-coupled NADH fluorescence (FDH is formaldehyde dehydrogenase); Potency, µM (highest dose often 57.1 µM), for the others: at the top dose activity change, negative = inhibition, usual class: inhibitors; AID 2147; active = well fitted inhibition curve with a large enough effect, not every such curve was filed as active; inconclusive = small, poorly fitted or top-dose-only effect, or another doubt; inactive = no such curve, though single readings can be large or run the other way;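 also: 0% = wells with enzyme and -100% = buffer wells without enzyme; nearly all actives have a fitted effect of over 50% in size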
Target sequence (B2RXH2 1-337 limits assumed): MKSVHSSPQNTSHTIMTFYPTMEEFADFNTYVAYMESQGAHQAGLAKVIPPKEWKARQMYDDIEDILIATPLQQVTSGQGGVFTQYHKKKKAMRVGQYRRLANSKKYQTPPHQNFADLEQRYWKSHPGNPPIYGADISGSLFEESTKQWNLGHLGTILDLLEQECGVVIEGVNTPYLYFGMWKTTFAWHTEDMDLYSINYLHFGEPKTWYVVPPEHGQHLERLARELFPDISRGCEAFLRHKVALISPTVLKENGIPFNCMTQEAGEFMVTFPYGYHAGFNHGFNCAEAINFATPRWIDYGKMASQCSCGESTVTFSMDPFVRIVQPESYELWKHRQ
Epigenetic derep – derepresses silenced GFP reporter in murine cells; murine LDR cells, GFP reporter derepression, 30 h; Potency, µM (series often up to 53.9 µM), without a hit: at the top dose GFP activation, actives largely listed as activators; actives 0.2% (n = 280,000); also: % of control where 0% means no effect; nearly all actives have a fitted effect of over 60% in size
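Derepression of a silenced CMV-GFP reporter in murine LDR cells is scored by enumerating GFP-positive cells with a laser-scanning microplate cytometer after 30 hours of treatment at 37 C.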
Sfp PPTase inh – Sfp phosphopantetheinyl transferase inhibition. Q9F4F7. Biochemical Sfp PPTase activity, qHTS. Potency, µM, for inactives: largest response in the series, negative = inhibition, most hits filed as inhibitors. actives 3.5% (n = 310,000). AID 1490;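 also: the enzyme is Sfp with the accession as filed and its product quenches rhodamine fluorescence; 0% = enzyme reaction without inhibitor and -100% = no enzyme wells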
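With Hepes-Na pH 7.6 buffer containing 10 mM MgCl2, Sfp (15 nM) modified BHQ-2-YbbR (12.5 uM) using rhodamine-CoA (5 uM). Two reads 30 minutes apart at 525/598 nm yielded each well's rate.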
KAT2A inh – GCN5L2 (KAT2A) acetyltransferase inhibition. Q92830. GCN5L2 HAT assay, ThioGlo1 CoA-SH fluorescence. Potency, µM (series often up to 58.9 µM), for inactives: top-dose activity change, negative = inhibition, actives largely listed as inhibitors. actives 0.21% (n = 390,000). AID 504327; also: % is scaled to controls: 0 for no effect and ±100 for the full control effect
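Compounds, pin-transferred from DMSO stocks, meet 20nM GCN5L2 for 15 min before the reaction begins with H3(1-25) peptide (75uM) and acetyl-CoA (70uM). Thiol-reactive ThioGlo1 reports CoA release over 20 min at room temperature.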
NPSR antagonist – blocks cAMP signaling of the human neuropeptide S receptor. AID 1461. Q6W5P4. Potency, µM (titrated, usually from 38.3 µM), for the others: at the highest dose activity change, negative = inhibition, actives largely listed as inhibitors. actives 1% (n = 220,000). CHO-NPSR cells, cAMP TR-FRET, antagonist mode; also: % is scaled to controls: 0 for no effect and ±100 for the full control effect; nearly all actives have a fitted effect of over 50% in size
Target sequence (Q6W5P4 whole entry, looked up): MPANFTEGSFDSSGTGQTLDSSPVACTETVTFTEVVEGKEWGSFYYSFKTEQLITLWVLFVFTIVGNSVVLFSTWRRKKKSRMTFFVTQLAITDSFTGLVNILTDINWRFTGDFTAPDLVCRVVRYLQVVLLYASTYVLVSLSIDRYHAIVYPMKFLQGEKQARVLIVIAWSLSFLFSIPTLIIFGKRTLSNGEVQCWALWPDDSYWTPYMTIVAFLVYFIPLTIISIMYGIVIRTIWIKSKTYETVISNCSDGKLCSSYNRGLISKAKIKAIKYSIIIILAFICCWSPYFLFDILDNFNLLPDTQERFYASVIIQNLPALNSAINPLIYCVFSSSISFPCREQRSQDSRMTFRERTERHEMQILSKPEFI
Starred values were filed as active, the others as inactive; ? = inconclusive; nt = no result given; ! = a repeat was not active; [ ] = another dose, or the depositor's remark. Unless noted, calls follow the shape of the dose curve; as a rule, active = well fitted curve in the direction sought with a large enough effect; inconclusive = small, poorly fitted or top-dose-only effect, or another doubt; inactive = no such curve, though single readings can be large; an effect the other way counts as inactive or inconclusive. Potency is read from the fitted curve at half-maximal effect.

SMILES | IMPase Li cell | JMJD2E inh | Epigenetic derep | Sfp PPTase inh | KAT2A inh | NPSR antagonist
O=C(c1ccc(F)cc1)N1CCN(c2ccc([N+](=O)[O-])cc2-n2cccc2)CC1 | nt | -1% | -4% | 8% | -7% | 10µM*
COC(=O)C1=C[C@@H](C(=O)OC)[C@@H]2C3=C(C(=O)C2(C)C)[C@H](C)n2c(=O)n(C)c(=O)n2[C@@H]3C1 | nt | nt | nt | 14% | nt | nt
Cc1cccc(C)c1NC(=O)Cn1c(SCC(=O)NCc2ccccc2)nc2ccccc21 | nt | nt | 6% | nt | -2% | nt
O=S(=O)(/N=C(\Sc1ccc(Cl)cc1)c1ccccc1)c1ccccc1 | 8%[38.3 µM] | ? | 1% | 56µM* | 9% | -18%[46.1 µM]
COc1ccc(C2/C=C\CN(S(=O)(=O)CC34CCC(CC3=O)C4(C)C)CC(=O)N2Cc2ccc(F)cc2)cc1 (centres undefined) | nt | nt | nt | 11% | nt | nt
CCOC(=O)N1CCc2c(sc(NCc3ccc(OC)c(Br)c3)c2C(=O)Nc2cc(OC)ccc2OC)C1 | nt | nt | -1% | nt | -19% | nt
Nc1ccc(-c2nc3ccc(-c4nc5ccc(N)cc5[nH]4)cc3[nH]2)cc1 | 10µM*! | ? | 2% | ? | ? | 5%[46.1 µM]
CC1=C/C(=N\NC(=S)NCc2ccccc2)CC1 | 2% | 3% | 13µM* | 9% | 0% | -36%
CC(=O)OC1OCCOC1NC(=S)Nc1cccc(C(F)(F)F)c1 (centres undefined) | -6% | 2% | 2% | -23% | -2% | -1%
Clc1ccccc1-c1nc(/C=N/N2CCOCC2)c2ccccn12 | 9% | ? | -1% | 89µM* | -4% | -22%
Cc1ccc2[nH]c3c(=O)n(CCC4=CCCCC4)cnc3c2c1 | ? | 0% | -1% | -2% | -1% | -3%[46.1 µM]
Cc1cccc(Cn2cnc3c(cnn3-c3ccc(Cl)cc3)c2=O)c1 | nt | nt | 0% | nt | -6% | nt
CC(=O)NC1=NC(=O)/C(=C/c2cn(C(C)=O)nc2-c2ccccc2)S1 | -1% | 6% | 0% | 28µM* | -23% | -30%
CCN(CC)S(=O)(=O)c1ccc(NN)nc1 | 1% | ? | 1% | 13µM* | -2% | 0%
Oc1ccc(COC2CCN(Cc3ccccc3)C2)c2cccnc12 (centres undefined) | nt | nt | nt | nt | -4% | nt
Cc1ccnc(Nc2nc3ccccc3o2)n1 | 25%[38.3 µM] | 3% | 1% | 71µM* | -3% | 6%[46.1 µM]
CCN(CC)CCOc1ccc(Cc2ccccc2)cc1 | 1% | -9% | 3% | 79µM*! | -5% | nt
CC1C(=O)C(=O)C=CN1C (centres undefined) | nt | nt | nt | 45µM* | 3% | nt
CCNc1ccc(Br)cc(C(=O)/C=C/c2ccc(Cl)cc2Cl)c1=O | 16% | -17% | ? | 22µM* | -26% | -17%[46.1 µM]
Cc1ccc(NC(=O)Cn2c(=O)n(-c3ccc(C)cc3)c(=O)c3ccc(C(=O)NCc4ccccc4Cl)cc32)cc1 | nt | nt | 2% | nt | 0% | nt
COC(=O)C1=C(C)[C@@H](O)[C@@H](C)[C@H](c2c(OC)c(OC)c(C)c(OC)c2OC)O1 | nt | nt | 1%[10.1 µM] | 6% | nt | nt
S=c1[nH]c(-c2ccccc2)cn1/N=C/c1ccccc1Br | 3% | -24% | ? | -2% | -3% | -49%
c1csc(CNc2nc(-c3ccc4c(c3)OCO4)nc3ccccc23)c1 | 11% | nt | nt | 7% | -23% | nt
Cc1cncc(C(=O)O)[n+]1[O-] | nt | nt | nt | -17% | -11% | nt
O=[N+]([O-])c1ccc(Nc2c3ccccc3nc3ccccc23)cc1 | 15% | ? | 4% | 6% | -4% | 6.3µM*
SMILES | IMPase Li cell | JMJD2E inh | Epigenetic derep | Sfp PPTase inh | KAT2A inh | NPSR antagonist
CCNC(=S)N(Cc1ccco1)Cc1cc2cc(OCC)ccc2[nH]c1=O | 20% | -118% | -1% | 10µM* | 9% | -28%
CC(C)(C)OC(=O)N1CCCC1C(=O)NC1COC2CC(n3ccc(=O)[nH]c3=O)OC12 (centres undefined) | nt | nt | nt | 20% | nt | nt
COc1cccc([C@@H]2Oc3ccc(Br)cc3C(=O)[C@H]2OC(=O)NS(=O)(=O)c2ccc(C)cc2)c1 | -9% | 3% | 0% | 9% | nt | nt
O=C1c2ccccc2N2C(=O)c3ccccc3C2N1Cc1ccco1 (centres undefined) | 0%[38.3 µM] | -24% | -2% | 50µM* | 1% | -5%[46.1 µM]
CCCCC1=CC2=CC(=O)C(C)(OC(=O)CC)C(=O)C2=CN1C1CCCCC1 (centres undefined) | -3% | 28µM*! | -2% | 4% | 0% | 2%
CCc1ccc2[nH]c(C(=O)Nc3ccc(F)cc3Br)cc2c1 | nt | nt | nt | 56µM* | 1% | nt
Clc1ccc(Sc2cnc3ccccc3n2)cc1 | ? | -1% | 1% | -9% | nt | -19%[46.1 µM]
O=C1CCCC=C1[C@H](CCc1ccccc1)OC(=O)c1ccc(Br)cc1 | nt | nt | 1%[10.1 µM] | -20% | nt | nt
Cc1ccc(C(=O)NC(=S)Nc2ccccc2C(F)(F)F)cc1 | nt | 2% | -1% | -8% | ? | -17%[46.1 µM]
Cc1ccc(C(=O)/C=C/C(=O)O)cc1 | -5% | -14% | 18% | 13µM* | 24% | ?
Cn1c(=O)c2[nH]c(=O)cnc2n(C)c1=S | 6% | ? | 0% | 18µM* | 7% | 26%
Cc1ccccc1C=O | -7% | nt | nt | nt | -3% | nt
CC[C@H](C)[C@H](NC(=O)[C@H](Cc1ccc(O)cc1)NC(=O)[C@H](Cc1cnc[nH]1)NC(=O)[C@H](CCCNC(=N)N)NC(=O)[C@H](CC(C)C)NC(=O)[C@H](C)NC(=O)[C@H](CO)NC(=O)[C@H](Cc1ccc(O)cc1)NC(=O)[C@H](Cc1ccc(O)cc1)NC(=O)[C@H](CCCNC(=N)N)NC(=O)[C@H](C)NC(=O)[C@H](CCSC)NC(=O)[C@H](CC(=O)O)NC(=O)[C@H](CCC(=O)O)NC(=O)[C@H](C)NC(=O)[C@@H]1CCCN1)C(=O)N[C@@H](CC(N)=O)C(=O)N[C@@H](CC(C)C)C(=O)N[C@H](C(=O)N[C@H](C(=O)N[C@@H](CCCNC(=N)N)C(=O)N[C@@H](CCC(N)=O)C(=O)N[C@@H](CCCNC(=N)N)C(=O)N[C@@H](Cc1ccc(O)cc1)C(N)=O)[C@@H](C)O)[C@@H](C)CC | nt | nt | nt | ? | -9% | nt
CCc1ccc(NS(=O)(=O)c2ccc(Cl)cc2OC)cc1 | nt | nt | -1% | nt | nt | nt
COc1ccc(-c2cc(C(F)(F)F)n3ncc(C(=O)NCC4CCCO4)c3n2)cc1 (centres undefined) | 21%[38.3 µM] | ? | 3% | 12% | -4% | -11%[46.1 µM]
CCC(=O)NNc1nc2c(C)cccc2s1 | -1% | -4% | -1% | 50µM* | -7% | 22%
Cc1ccc2nc(N(CCCN(C)C)C(=O)c3cc(-c4cccs4)nc4ccccc34)sc2c1 | nt | nt | nt | 79µM* | 0% | nt
CCN1CCN(CCCNC(=O)c2ccc3c(c2)NC(=O)/C(=C\c2cccc(C)c2)S3)CC1 | nt | nt | nt | 35µM* | 1% | nt

Bioassay records from PubChem BioAssay.
